# This is a sample that favours compounds with a hit; in the whole collection about 6.5% have one here.
# FMDV inh: High Throughput Screening for Foot and Mouth Disease Virus Antivirals. FMDV antiviral cell-based qHTS. Potency, µM (top dose mostly 57.9 µM), actives largely listed as inhibitors. AID 1159524, 2015. 410,000 compounds, 1.2% hits; calls by dose curve; tested in HEK293T cells; note: read-out not given here; nearly all actives have a fitted effect of over 45% in size
# Marburg entry inh: qHTS for inhibitors of binding or entry into cells for Marburg Virus | Marburg virus pseudotyped entry inhibition, cell reporter | Potency, µM (series often up to 37.8 µM), usual class: inhibitors | 300,000 compounds, 1.8% hits; calls by dose curve; tested in HEK293 cells
# Lassa entry inh: qHTS for Inhibitors of binding or entry into cells for Lassa Virus; Lassa virus pseudotype entry inhibition, cell reporter; Potency, µM (doses to about 37.9 µM), usual class: inhibitors; 300,000 compounds, 1.2% hits; calls by dose curve; tested in HEK293 cells; note: nearly all actives have a fitted effect of over 50% in size
# VACV mCherry inh: qHTS for Stage-Specific Inhibitors of Vaccinia Orthopoxvirus: mCherry Reporter Primary qHTS; AID 720579, 2013; Potency, µM (doses to about 36.5 µM), hits mostly inhibitors; Vaccinia virus mCherry reporter infection, fluorescence; 310,000 compounds, 0.63% hits; calls by dose curve; tested in A549 cells; note: nearly all actives have a fitted effect of over 35% in size
# HCMV inh: qHTS Assay for inhibitors of the human cytomegalovirus (HCMV). activity change, negative = inhibition, % at 57.5 µM. AID 1259415, 2018. HFF cells, HCMV-luciferase reporter, 72 h; stronger effect = lower value. 410,000 compounds, 4.5% hits; in the data active = activity change below about -60%; inconclusive = no clear call, values can overlap the other calls; inactive = above about -39%
#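 Steps: HFFs plated, 16 h 37C; compounds added; HCMV-luciferase added to MOI 1 PFU/cell; 72 h 37C; OneGlo reagent, 5 min room temperature; luminescence read, normalized to controls.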
# Vaccinia Venus: qHTS for Stage-Specific Inhibitors of Vaccinia Orthopoxvirus: Venus Reporter Primary qHTS. Vaccinia virus Venus reporter expression, fluorescence. Potency, µM (series often up to 36.5 µM), most hits filed as inhibitors. 330,000 compounds, 0.46% hits. AID 720580, 2013; calls by dose curve; tested in A549 cells; note: nearly all actives have a fitted effect of over 30% in size
# A number is an active result; – = inactive; ? = inconclusive; · = no result shown; + = active, no number; ! = not confirmed by another sample.
SMILES,FMDV inh,Marburg entry inh,Lassa entry inh,VACV mCherry inh,HCMV inh,Vaccinia Venus
COc1cc2c(NC3CCN(C)CC3)nc(N3CCCN(C)CC3)nc2cc1OCCCCC(N)=O,·,·,·,–,·,–
Cc1cc(N2C(=O)C(=O)/C(=C(\O)c3ccc(F)cc3)[C@@H]2c2ccc(F)cc2)no1,·,–,·,·,·,·
CN(C)c1ccc(C=C2C(=O)NC(=S)NC2=O)cc1,28.2µM,?,?,–,–,–
CN(NS(=O)(=O)c1ccccc1)C(=O)c1ccccc1,–,–,–,–,-99.9,–
COc1ccc(CCNS(=O)(=O)c2cc(-c3onc(C)c3C)ccc2OC)cc1OC,–,·,–,–,–,–
O=C(CN(Cc1ccccc1)C(=O)CCl)c1cccc(Br)c1,?,·,·,–,-98.7,–
O=C(NCCc1cnc[nH]1)c1cccs1,–,·,·,·,–,·
CN(C)c1ccc(CNC(=O)c2csc(N3CCN(CCc4ccccc4)C3=O)n2)cc1,·,·,·,·,–,·
Cc1cc(Sc2nnc(/N=C/N(C)C)s2)c2ccccc2n1,14µM,·,·,·,-106,·
N#CC(C#N)=C1C=CC=CN1/C(=C\c1ccco1)C(=O)c1ccc(Br)cc1,10µM,6.31µM,?,?,-96.6,?
CCCC[C@@H](C)C[C@@H](C)C(=O)N(C)[C@@H](CC(C)C)C(=O)N[C@H](C(=O)N(C)[C@H](C(=O)N1C[C@@H](O)C[C@H]1C(=O)N1C(=O)C=C[C@@H]1C)C(C)C)C(C)OC(C)=O (some centres undefined),?,·,·,?,·,10µM
Cc1cccc(Cc2c(C)nc3c(-c4ccccc4)c(C)[nH]n3c2=O)c1,–,?,?,?,-79,?
CC(C)(C)n1ncc2c(=O)n(CC(=O)OCc3ccccc3)cnc21,14.1µM,?,?,·,?,–
CN(C)c1ccc(CNC(=O)CC[C@H]2O[C@@H](n3cnc4c(NC(=O)c5ccccc5)ncnc43)[C@H](O)[C@@H]2O)cc1,–,·,·,–,–,–
Cc1ccc(-n2nc(C)c(NC(=O)CCl)c2C)cc1C,–,?,11µM,?,-103,?
COc1cc2nc(C3CCC3)nc(N3CCN(c4ccccc4OC)CC3)c2cc1OC,?,?,?,?,–,?
COc1cc2nc(SCC(=O)NCc3ccco3)n(Cc3ccc(Cl)cc3)c(=O)c2cc1OC,–,?,?,·,-69,·
COc1ccc(NS(=O)(=O)c2cc(NC(=O)c3ccccc3F)ccc2N2CCCC2)cc1,–,?,?,?,?,–
CC(=O)Nc1ccc(CN2C(=O)C(C)ON=C2c2ccccc2-c2ccco2)cc1 (centres undefined),–,·,·,–,–,–
COc1ccc(OC)c(-n2c(CN3CCC(C(N)=O)CC3)nc3ccccc3c2=O)c1,–,–,–,·,–,·
OC(c1ccc(F)cc1)c1nc(-c2cccc(C(F)(F)F)c2)cs1 (centres undefined),–,·,·,–,–,–
O=[N+]([O-])c1cc(C(F)(F)F)ccc1N1CCN(S(=O)(=O)c2ccc3c(c2)CCCC3)CC1,?,?,–,–,-96,–
CCc1ccc(C(=O)COC(=O)C2=NN(c3ccccc3)C(=O)CC2)cc1,–,·,·,·,–,·
C/C(=N/Nc1cc(-c2ccccc2)nc(-c2ccccc2)n1)c1ccc(O)cc1,–,?,–,?,-65.4,?
Cc1cc(Nc2cccc(Cl)c2)nc(NCc2ccccc2)n1,?,?,–,·,-77.3,·
SMILES,FMDV inh,Marburg entry inh,Lassa entry inh,VACV mCherry inh,HCMV inh,Vaccinia Venus
Cn1c(-c2cccnc2)cc2c(Nc3cccc(C(F)(F)F)c3)nccc21,·,·,·,·,–,·
COc1ccc2[nH]c3c(NCCC4=CCCCC4)ncnc3c2c1,–,10µM,?,?,-89,?
O=C(Nc1nc2ccccc2[nH]1)c1ccccc1,–,?,?,·,–,–
CN(Cc1ccccc1)C(=O)Cn1c(=O)c2cccn2c2ccc(F)cc21,–,·,–,–,–,–
COC(=O)C1C=CC(OC2OC(COC(C)=O)C(OC(C)=O)C(OC(C)=O)C2OC(C)=O)n2c(=O)n(-c3ccccc3)c(=O)n21 (centres undefined),25µM,?,?,10µM,-98,?
O=C1NC(=S)N/C1=C\C=C\c1ccccc1,–,·,·,·,–,·
C[C@H]1O[C@@H](O[C@H]2[C@@H](O)C[C@H](O[C@H]3[C@@H](O)C[C@H](O[C@H]4CC[C@@]5(C)[C@H](CC[C@@H]6[C@@H]5C[C@@H](O)[C@]5(C)[C@@H](C7=CC(=O)OC7)CC[C@]65O)C4)O[C@@H]3C)O[C@@H]2C)C[C@H](O)[C@@H]1O,?,0.13µM,0.146µM,?,-99.7,0.282µM
Cc1nc2scc(C)n2c(=O)c1S(=O)(=O)Nc1ccc(N2CCN(S(C)(=O)=O)CC2)cc1,?,?,–,–,-83!,–
CCn1c(=O)n(CC2CCC(C(=O)NC(C)C)CC2)c(=O)c2sccc21 (centres undefined),–,·,–,–,–,–
O=C(NC1CCCCC1)C(=O)c1ccccc1F,·,·,·,·,–,·
S=C(NNc1nc(Nc2ccccc2)nc(N2CCCCC2)n1)NC1CCCCC1,–,10µM,–,–,–,–
Cc1nnsc1C(=O)NC1CCCc2c1cnn2-c1ccccc1F (centres undefined),?,?,0.501µM,–,-87.4,–
CN(C)CC1CC/C(=C\c2ccc(O)cc2)C1=O (centres undefined),?,?,11µM,?,-76,–
CCN1[C@@H]2c3ccc(-c4ccc(OC)cc4)c(=O)n3C[C@@H]2[C@@H](CO)[C@@H]1C(=O)NCCN1CCCCC1,·,·,·,·,–,·
Cc1ccc(CNC(=O)C(C(=O)NCc2ccc(C)o2)c2ncc(C(F)(F)F)cc2Cl)o1,–,–,–,–,–,–
CC(=O)Nc1ccccc1-c1nc(CNC(=O)c2ccc(F)c(F)c2)c(C)o1,–,·,·,–,·,–
COc1ccc(N(CC(=O)NCCc2ccccc2)S(=O)(=O)c2ccc(OC)c(OC)c2)cc1,–,·,6.3µM,–,–,–
COc1ccc(-c2c(C)nc3c(-c4ccc(F)cc4)cnn3c2N)cc1,–,·,·,·,–,·
CN(CCc1ccccn1)Cc1ccc(Cl)cc1,–,–,–,·,–,·
Cc1nnc(SCC(=O)N/N=C/c2cn(-c3ccccc3)nc2-c2ccccc2)n1-c1ccccc1,28.2µM,?,?,?,–,?
CCn1c(-c2ccccc2F)nc2cc(C(=O)NC(c3ccccn3)C(F)(F)F)cc(NC(C)=O)c21 (centres undefined),–,·,·,–,·,–
C#CCCCO/N=C1\C[C@@H](O)[C@@H](O)[C@@H]2[C@@H]3C(=O)N(c4ccc(F)cc4F)C(=O)[C@@H]3CC[C@H]12,·,–,·,·,·,·
Nc1ccc(Nc2nc(-c3cc4ccccc4oc3=O)cs2)cc1,–,?,?,?,-61,–
FC(F)(F)c1ccc(Cl)c(Nc2nnc(-c3ccncc3)s2)c1,–,·,·,–,–,–
CCSc1nnc(-c2cccc(S(=O)(=O)N(CC)CC)c2)n1Cc1ccccc1,?,15µM,23µM,·,–,·
Cc1ccccc1NC(=O)c1ccc(N(Cc2ccccc2)S(C)(=O)=O)cc1,–,·,–,–,?,–
CC(=O)c1c(C)nc2ccccc2c1N,–,–,?,·,–,–
